# A selection: hits, their analogues and other compounds. The true share with any hit is near 1.6%.
# MOR-DOR inv ag: inverse agonists of MOR-DOR heterodimerization, primary screen, cell-based, luminescence | inhibition, % at 9.3 µM | Mu-type opioid receptor (Homo sapiens) + Delta-type opioid receptor (Homo sapiens), … | cell-based MOR-DOR heterodimer luminescence, inverse agonism | hit rate 0.21% among 340,000; in the data active = inhibition above about 22%, passing the limit was not always enough;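 note: 0% = cells with DMSO and 100% = wells without cells with DMSO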
# HTR5A inv ctr: HTR5A inverse agonists in luminescence cell assay, primary screen, counter-screen for OPRM1-OPRD1 heterodimer inverse agonist project, full-deck HTS | 5-hydroxytryptamine receptor 5A (Homo sapiens), P47898 | inhibition, % at 9.3 µM | hit rate 0.083% among 340,000 | HTR5A cell line, inverse agonism; in the data active = inhibition mostly above about 23%, no sharp cut-off; inactive = mostly below about 18%;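 note: 0% = cells with DMSO and 100% = no-cell wells with DMSO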
# Target sequence (P47898 whole entry, looked up): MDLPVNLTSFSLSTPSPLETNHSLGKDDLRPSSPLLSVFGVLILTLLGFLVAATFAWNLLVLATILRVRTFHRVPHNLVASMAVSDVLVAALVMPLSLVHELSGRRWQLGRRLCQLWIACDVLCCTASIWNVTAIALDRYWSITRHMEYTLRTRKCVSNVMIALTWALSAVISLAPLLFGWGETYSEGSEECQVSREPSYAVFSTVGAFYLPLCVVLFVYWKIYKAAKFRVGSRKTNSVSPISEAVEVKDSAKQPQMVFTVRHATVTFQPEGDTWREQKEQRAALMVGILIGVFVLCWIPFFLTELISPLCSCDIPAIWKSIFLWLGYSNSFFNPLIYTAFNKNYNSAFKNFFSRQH
# HTR2A ag: mouse Htr2a agonists via beta-arrestin recruitment, primary screen, cell-based, luminescence; 5-hydroxytryptamine receptor 2A (Mus musculus), P35363; CHO-K1 mHTR2A beta-arrestin complementation; percent of 30 µM serotonin response; activation, % at 7.6 µM; hit rate 0.66% among 360,000; AID 624169, 2012;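 active = activation above a run cutoff, the mean activation of all tested compounds plus 3 SD, cut at about 14% in these data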;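 note: 0% = plate median of compound wells and 100% = 30 µM serotonin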
# OPRM1-OPRD1 ag: agonists of OPRM1-OPRD1 heterodimerization, primary screen, cell-based, luminescence; Mu-type opioid receptor (Homo sapiens) + Delta-type opioid receptor (Homo sapiens), …; cells; activation, % at 9.3 µM; hit rate 0.3% among 340,000; AID 504326, 2011;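 note: 0% = vehicle-treated cells and 100% = reference agonist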
# HTR5A ag ctr: HTR5A agonists in luminescence cell assay, primary screen, counter-screen for OPRM1-OPRD1 heterodimer agonist project, full-deck HTS. cell-based. 5-hydroxytryptamine receptor 5A (Homo sapiens), P47898. hit rate 0.61% among 340,000. activation, % at 9.3 µM. AID 504692, 2011; in the data active = activation mostly above about 9.5%, no sharp cut-off; inactive = mostly below about 7.6%;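 note: 0% = cells with vehicle only and 100% = reference agonist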
# MOR-DOR ag conf: agonists of MOR-DOR heterodimerization, confirmation, cell-based, luminescence | shares compounds with OPRM1-OPRD1 ag | cells, luminescence complementation | activation, % at 9.3 µM | hit rate 45% among 830 | AID 504904, 2011;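 note: 0% = vehicle-treated cells and 100% = reference agonist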
# HTR5A ag ctr2: HTR5A agonists in cells, counter-screen for OPRM1-OPRD1 heterodimer agonist project, cell-based, luminescence | shares compounds with OPRM1-OPRD1 ag | HTR5A agonist counterscreen | activation, % at 9.3 µM | hit rate 8% among 830; in the data active = activation above about 17%;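 note: 0% = vehicle-treated cells and 100% = reference agonist response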
# Active calls of the source: *; i = inactive; . = no result given. Cut-off read from the data, not from the text of the source, unless noted: active = activation above about 18%; inactive = the rest.
SMILES,MOR-DOR inv ag,HTR5A inv ctr,HTR2A ag,OPRM1-OPRD1 ag,HTR5A ag ctr,MOR-DOR ag conf,HTR5A ag ctr2
CCOC(=O)[C@]12CCC=C1N(Cc1ccco1)C(=O)[C@H](CC(=O)NCC13CC4CC(CC(C4)C1)C3)C2,.,.,-2,.,.,.,.
Oc1ccccc1C1SC(c2ccccc2O)SC(c2ccccc2O)S1 (stereo not drawn),-115,-7,12,22*,2,20*,8
Cc1cc(C)cc(NS(=O)(=O)CCCS(=O)(=O)Nc2cc(C)cc(C)c2)c1,-145,-22,0,30*,6,1,-4
COc1ccc(NS(=O)(=O)c2cccc3cccnc23)cc1,11,-23,-1,-2,3,.,.
Cc1ccc(CC(=O)NCC(c2ccco2)N(C)C)cc1C (stereo not drawn),-387,15,-6,69*,-6,56*,1
Cc1ccc(C)c(CN2C(=O)c3ccccc3S(=O)c3ccc(C(=O)N4CCN(c5ccccn5)CC4)cc32)c1 (stereo not drawn),-126,-29,-6,27*,1,14,7
CCOC(=O)c1cc(NC(=O)c2cc(C)on2)cc(C(=O)OCC)c1,-119,-8,0,22*,8,3,3
CN1OC[C@@H]2CN(S(=O)(=O)c3ccccc3)[C@H](c3ccccc3Br)C[C@@H]21,.,.,-7,.,.,.,.
Cc1occc1C(=O)N/N=C/c1ccc(-c2ccccc2)cc1,-111,-25,6,20*,10,60*,4
CC(C)Nc1nc(NC(C)C)nc(Oc2ccc(=O)n(C)n2)n1,-7,-5,5,1,2,.,.
O=C(NC1CCCCC1)C1c2ccccc2OCC(=O)N1CCc1ccccc1 (stereo not drawn),.,.,-4,.,.,.,.
NS(=O)(=O)c1ccc(NC(=S)N2CCN(Cc3ccc(Cl)c(Cl)c3)CC2)cc1,.,.,-9,.,.,.,.
CC1(C(=O)NS(=O)(=O)c2ccc(F)cc2F)CCN1C(=O)c1ccc(C2CCCCC2)cc1 (stereo not drawn),.,.,2,.,.,.,.
C[C@@H]1CN([C@H](C)CO)C(=O)c2cc(Br)cnc2O[C@@H]1CN(C)C(=O)c1ccccc1,.,.,4,.,.,.,.
C/C(=N\NC(=O)c1cccc(S(=O)(=O)N2CCOCC2)c1)c1ccc(O)cc1,i,-19,4,219*,8,-1,2
Cc1cc(N2CCN(C)CC2)ccc1NC(=O)c1ccc(-c2ccc(Cl)cc2)o1,-136,-5,-13,26*,2,44*,1
CCOC(=O)c1nc2ccc(C)cc2c2c1C1CC(c3c(Cl)cccc31)N2C(=O)OCc1ccccc1 (stereo not drawn),.,.,3,.,.,.,.
Cc1cc2c(cc1C)CSC(c1c(O)ccc3ccccc13)SC2,-161,5,5,31*,-4,19*,1
Cc1ccc(C)c(-n2cc(CNC(C)Cn3cncn3)c(-c3ccccc3)n2)c1 (stereo not drawn),-201,-13,-2,39*,-7,36*,3
Oc1cccc(NC(=S)Nc2ccc(SC(F)F)cc2)c1,-193,19,7,32*,-7,4,2
COc1cc(C(=O)Nc2nc3ccc(S(C)(=O)=O)cc3s2)cc(OC)c1C,-198,-15,3,37*,6,14,9
O=C(Cc1ccc(Cl)cc1)N1CCN(C(=O)c2ccco2)CC1,13,19,-3,-2,3,.,.
Fc1cccc(-c2cncc(N3CCN(CCN4CCCC4)CC3)n2)c1,.,.,5,.,.,.,.
Cc1cc(C)n(C(=O)c2cccc([N+](=O)[O-])c2)n1,0,3,0,0,-1,.,.
CCc1ccc(NC(=O)N(CCCN2CCOCC2)Cc2cccs2)cc1,-202,-25,-5,34*,9,47*,-4
SMILES,MOR-DOR inv ag,HTR5A inv ctr,HTR2A ag,OPRM1-OPRD1 ag,HTR5A ag ctr,MOR-DOR ag conf,HTR5A ag ctr2
CCCCN(C=O)c1c(CC)nc2c(OCc3cccc(Cl)c3)cccn12,.,.,9,.,.,.,.
N#CCC(=O)N/N=C/c1cn(Cc2ccc(Cl)c(Cl)c2)c2ccccc12,-97,6,0,19*,6,14,6
CC(=O)OCC(O)C1(O)CCC2C3CCC4=CC(=O)CCC4(C)C3C(O)CC21C (stereo not drawn),.,.,6,.,.,.,.
CCCCN(C(=O)c1ccc([N+](=O)[O-])s1)c1c(N)n(CC(C)C)c(=O)[nH]c1=O,-5,-9,5,1,0,.,.
Cc1occc1C(=O)N/N=C/c1ccc(OCc2ccccc2)cc1,-29,-5,-5,6,3,.,.
COC(=O)[C@]12CCCCC=C1N(Cc1ccc3c(c1)OCO3)C(=O)[C@H](CC(=O)NCCC(C)C)C2,.,.,-3,.,.,.,.
C=C(C)COc1ccc(-c2n[nH]c(C)c2-c2ccc(OC)cc2)c(O)c1,-176,-16,-1,30*,8,-2,-2
CCOC(=O)N1CCN(S(=O)(=O)c2ccc(C(=O)NNc3nc4cc(C)cc(C)c4s3)cc2)CC1,-11,-45,23*,2,3,.,.
CCCCCCCCCCOC(=O)Cn1c(COc2ccc(Cl)cc2)[n+](C)c2ccccc21,-94,-23,-3,18*,6,24*,0
COCCNc1nc2cc(-c3ccc(C)cc3)sc2c(=O)n1C,.,.,4,.,.,.,.
Cc1ccc(C(=O)NNC(=S)NC(=O)c2ccco2)cc1,17,18,-4,-4,2,.,.
CC1=C(C(=O)Nc2ccccc2)C(c2ccc(C)cc2)N=C(Nc2nc3ccccc3o2)N1 (stereo not drawn),-219,-41,-6,40*,3,34*,16
Cc1c(C(=O)CN2CCN(c3ccccc3)CC2)c2ccccc2n1C,-1,14,2,0,-4,.,.
CC1=C/C(=N\OS(=O)(=O)c2ccccc2)C(C)=CC1=O,-417,13,5,78*,11*,47*,7
CCNC(=O)C1CC(=O)N(Cc2ccc3c(c2)OCO3)C(=Nc2ccc(OCC)cc2)S1 (stereo not drawn),2,-6,5,0,9.0*,.,.
